The record followed here is PubChem BioAssay (NCATS).

Unmarked numbers belong to inactive results. Results filed as inconclusive are left out. The source made the active and inactive calls. Unless noted, calls follow the shape of the dose curve; as a rule, active = well fitted cell-killing curve with a large enough effect; inconclusive = small, poorly fitted or top-dose-only effect; inactive = flat fitted curve, though single readings scatter.

Experiment [1] in a line: Cell Viability - LYMP2-020 (AID 986). Also: nearly all actives have a fitted effect of over 55% in size. Also: potency is read from the fitted curve at half-maximal effect. The essentials:
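qHTS, 2500 cells/well; 5 hr then 24 hr compound exposure, 37 C; CellTiter-Glo luminescence after 30 min RT; ATP decrease taken as cytotoxicity; AC50 via Hill equation; tetraoctylammonium bromide positive control.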

Experiment [2] in a line: Cell Viability - LYMP2-024 (AID 988). Also: nearly all actives have a fitted effect of over 60% in size. Also: potency is read from the fitted curve at half-maximal effect. The method in brief: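 ATP-based luminescence (CellTiter-Glo, 30 min RT) after 24 h compound exposure at 37 C of 2500 lymphoblastoid cells/well; decrease in ATP taken as cytotoxicity. qHTS concentration-response fitted to standard Hill equation for AC50.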
Experiment [3] can be described thus: Cell Viability - LYMP2-026 (AID 989). Also: nearly all actives have a fitted effect of over 50% in size. The essentials: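 qHTS cytotoxicity: 2500 cells/well, 5 hr 37 C, compound 24 hr 37 C, CellTiter-Glo 30 min RT, luminescence. Tetraoctylammonium bromide positive control. AC50 via standard Hill fit.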
Experiment [4] in a line: Cell Viability - LYMP1-002 - Assay at 24 hr (AID 993). Also: potency is read from the fitted curve at half-maximal effect. The method in brief: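 CellTiter-Glo luminescence (intracellular ATP) after 24 h compound exposure, 37 C, in LYMP1-002 human lymphoblastoid cells; decreased ATP taken as cytotoxicity. AC50 from standard Hill fit of concentration-response curves.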
The nature of experiment [5]: Cell Viability - LYMP1-002 - Assay at 40 hr (AID 994). Also: nearly all actives have a fitted effect of over 60% in size. Also: potency is read from the fitted curve at half-maximal effect. The method in brief: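 qHTS cytotoxicity; 2500 cells/well, 5 hr 37 C settle, compound 40 hr 37 C. CellTiter-Glo, 30 min RT, luminescence (ATP). Concentration-response, Hill fit → AC50. Pos. ctrl tetraoctylammonium bromide.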
Experiment [6] is described as follows: qHTS Assay for Identification of Small Molecule Inducers of Hypoxia Response (AID 2120; active = well fitted curve in the direction sought with a large enough effect in the signal ratio, with a control signal flat, not every such curve was filed as active; the % refers to the signal ratio). The essentials:
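Read-out: CCF4 FRET emission ratio 460nm/530nm (excitation 405nm), converted to %Activity, with AC50 fitted across a compound titration. ME-180 cells carried an HRE-driven beta-lactamase reporter; compound exposure 17 h, 37 degrees C.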

Experiment [7] in a line: Cell Viability - LYMP2-022 (AID 987). Also: nearly all actives have a fitted effect of over 55% in size. Also: potency is read from the fitted curve at half-maximal effect. The essentials:
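Luminescent ATP read-out (CellTiter-Glo, 30 min, RT) after 24 hr, 37 C compound exposure of 2500 human lymphoblastoid cells/well in complete medium. Cytotoxicity taken as concentration-dependent ATP loss; AC50 from standard Hill equation.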

In experiment [8] the target is Estrogen receptor (Homo sapiens) (UniProt P03372). Description: qHTS assay for small molecule antagonists of estrogen receptor alpha signaling (AID 588513; active = well fitted curve in the direction sought with a large enough effect in the signal ratio, with a control signal flat, not every such curve was filed as active; the % refers to the signal ratio). The essentials: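 ER-alpha-UAS-bla GripTite HEK 293 cells in 2% charcoal/dextran-treated FBS medium; compounds titrated (1:2, duplicate), then stimulated with 0.5 nM 17-beta-estradiol for 18 h at 37C. CCF4 beta-lactamase fluorescence; Hill-fit IC50 and efficacy.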
Sequence of Estrogen receptor (Homo sapiens) (P03372 whole entry, looked up): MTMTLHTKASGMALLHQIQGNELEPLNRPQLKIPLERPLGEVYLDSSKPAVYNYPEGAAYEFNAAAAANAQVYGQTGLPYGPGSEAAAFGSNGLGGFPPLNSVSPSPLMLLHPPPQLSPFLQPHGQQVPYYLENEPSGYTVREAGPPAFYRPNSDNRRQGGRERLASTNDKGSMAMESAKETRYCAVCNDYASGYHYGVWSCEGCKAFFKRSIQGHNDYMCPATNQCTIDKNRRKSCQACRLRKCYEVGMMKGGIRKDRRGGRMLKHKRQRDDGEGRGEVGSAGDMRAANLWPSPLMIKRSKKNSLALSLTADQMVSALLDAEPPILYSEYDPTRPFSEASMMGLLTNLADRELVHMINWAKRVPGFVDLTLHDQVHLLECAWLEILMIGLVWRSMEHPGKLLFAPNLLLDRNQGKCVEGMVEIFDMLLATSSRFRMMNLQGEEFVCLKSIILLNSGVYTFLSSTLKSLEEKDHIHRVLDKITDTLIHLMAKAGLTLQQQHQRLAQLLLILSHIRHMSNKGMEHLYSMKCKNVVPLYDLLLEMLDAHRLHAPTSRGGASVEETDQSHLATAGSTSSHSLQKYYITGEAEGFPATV
In general terms: qHTS replaces the single test concentration by a dilution series.

The target is the same in experiment [9]. Description: qHTS assay for small molecule agonists of estrogen receptor alpha signaling (AID 588514; calls by dose curve; also: nearly all actives have a fitted effect of over 70% in size). The essentials:
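Read-out: CCF4 fluorescence from a beta-lactamase reporter in ER-alpha-UAS-bla HEK 293 cells after 18 hrs of compound exposure at 37 C. Normalized to 20 nM 17-beta-estradiol (100%) and DMSO (0%).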

For the molecule `CCCC=O`, the Potency result in experiment [1], in experiment [2], in experiment [4] and in [5] was “inactive” throughout. The outcome in experiment [3] and in [6] was inactive.

Turning to `c1ccc2[nH]cnc2c1`, the Potency entry in experiment [1], in experiment [7], in experiment [2], in [4] and in [5] was “inactive” in each case. Besides, the outcome in experiment [6] was inactive.

On to `CC(C)Cc1nccs1`, for which the Potency result in experiment [1], in experiment [7], in experiment [2], in experiment [4] and in experiment [5] was “inactive” throughout. In addition, the molecule was called inactive in [6].

With `N#CCc1ccccc1[N+](=O)[O-]`, the Potency entry in [7], in experiment [2], in experiment [4] and in [5] was “inactive” in each case. The molecule was called inactive in experiment [3] and in experiment [6].

Consider `O=[N+]([O-])c1ccccc1CCO`, for which the Potency result in [1], in experiment [7], in [2], in experiment [4] and in experiment [5] was “inactive” throughout. The call in experiment [6] was inactive.

As to `Cc1ccc2c(c1[N+](=O)[O-])C(=O)c1ccccc1C2=O`, the Potency result in experiment [1], in experiment [4] and in [5] was “inactive” in each case. For the same molecule, the molecule was called inactive in [3] and in [6].

For the molecule `CC(C)(C)OC=O`, the Potency result in [4] and in [5] was “inactive” each time. The outcome in [6] was inactive.

Turning to `CCCCC/C=C/C=C/C=O`, the Potency in [1] was 39.8 µM (active); in experiment [7], 50.1 µM (active); in [2] it was 50.1 µM (active). Moreover, the Potency result in experiment [4] and in experiment [5] was “inactive” in each case. For the same molecule, the call in experiment [6] was inactive.

Take `CC(=O)OCCC(C)C`: the Potency entry in [1], in experiment [2], in [4] and in experiment [5] was “inactive” each time. In experiment [6], the molecule was called inactive.

Turning to `CC1=C(/C=C/C(C)=C/C=C/C(C)=C\C=O)C(C)(C)CCC1`, the Potency is 39.8 µM (active) in experiment [7], 31.6 µM (active) in experiment [2], 63.1 µM (active) in [4] and 50.1 µM (active) in experiment [5]. For the same molecule, the molecule was classed as inactive in experiment [6].

For the molecule `CCCCC(CC)C(=O)O` (stereo not drawn), the Potency entry in experiment [1], in [2] and in experiment [4] was “inactive” throughout. Moreover, the call in [3] and in [6] was inactive.

Consider `Cc1ccc(C)o1`, for which the Potency result in [1], in experiment [7], in experiment [2], in [4] and in experiment [5] was “inactive” in each case. Also, in experiment [6], the molecule was classed as inactive.

For the molecule `CC(=O)CCc1ccccc1`, the Potency entry in experiment [1], in experiment [7], in [2] and in experiment [5] was “inactive” throughout. In experiment [6], the call was inactive.

In the case of `CCC(=O)/C=C/C1C(C)=CCCC1(C)C` (stereo not drawn), the Potency entry in experiment [1], in [4] and in [5] was “inactive” throughout. The call in experiment [3] and in experiment [6] was inactive.

Take `O=C(O)c1ccc(CO)o1`: the Potency entry in [1], in experiment [7], in experiment [4] and in experiment [5] was “inactive” in each case. Further, the call in [3] and in experiment [6] was inactive.

Turning to `CC(C)C=O`, the Potency result in [7], in [2], in experiment [4] and in experiment [5] was “inactive” in each case. The call in experiment [6] was inactive.

For `CC/C(C)=N/O`, the Potency entry in [1], in [2], in experiment [4] and in experiment [5] was “inactive” throughout. In addition, the molecule was called inactive in [3] and in [6].

On to `O=C(O)c1ccc(C(=O)O)cc1`, for which the Potency result in experiment [7], in experiment [2], in experiment [4] and in [5] was “inactive” throughout. Moreover, in experiment [6], the call was inactive.

On to `O=C(O)c1ccccc1[N+](=O)[O-]`, for which the Potency result in experiment [2], in experiment [4] and in experiment [5] was “inactive” throughout. Further, the outcome in [3] and in [6] was inactive.

In the case of `CCN(C(=O)N(CC)c1ccccc1)c1ccccc1`, the Potency result in experiment [1], in experiment [2] and in experiment [4] was “inactive” each time. Further, in experiment [6], the molecule was called inactive.

As to `CC(=O)OC(C)=O`, the Potency entry in [7], in [2], in experiment [4] and in experiment [5] was “inactive” throughout. Further, the molecule was classed as inactive in [3] and in experiment [6].

Regarding `CC1(N)CCC(C(C)(C)N)CC1` (stereo not drawn), the Potency result in experiment [1], in [7], in experiment [2] and in experiment [5] was “inactive” in each case. Further, the result in [3] was inactive.

As to `Cc1ccccc1C(N)=O`, the Potency entry in [1], in experiment [7], in experiment [2] and in experiment [9] was “inactive” throughout. Moreover, the outcome in [3] and in experiment [8] was inactive.

Consider `Cc1ccco1`, for which the Potency entry in experiment [1], in experiment [7], in experiment [2], in experiment [4], in experiment [5] and in experiment [9] was “inactive” each time. For the same molecule, the molecule was classed as inactive in experiment [3] and in [8].

Take `O=Nc1ccc(NO)cc1`: the Potency in experiment [2] was 39.8 µM (active). Further, the Potency result in experiment [4] is “inactive”. The molecule was called inactive in experiment [8].

`O=CNc1ccccc1`: the Potency entry in [7], in [2], in experiment [4] and in [5] was “inactive” throughout.

With `COC(=O)CCC(=O)OC`, the Potency result in experiment [7], in [2] and in [9] was “inactive” in each case. The result in experiment [3] and in experiment [8] was inactive.

As for `N#Cc1ccccc1`, the Potency result in experiment [1], in experiment [7], in experiment [2] and in [4] was “inactive” each time. Besides, the call in experiment [3] was inactive.

`C=CC(=O)NC(C)C`: the Potency result in [7], in experiment [2], in [4], in experiment [5] and in experiment [9] was “inactive” each time. In experiment [8], the molecule was called inactive.

As for `Fc1ccccc1`, the Potency result in experiment [1], in experiment [7], in [2], in experiment [4], in experiment [5] and in [9] was “inactive” each time. Besides, the result in experiment [3] and in experiment [8] was inactive.

On to `CCC=O`, for which the Potency result in experiment [1], in [7], in experiment [2], in experiment [4], in [5] and in experiment [9] was “inactive” throughout. For the same molecule, the outcome in [3] and in experiment [8] was inactive.

As for `CC(C)=CCC/C(C)=C/C=O`, the Potency result in experiment [1], in [7], in [2], in experiment [4], in [5] and in [9] was “inactive” throughout. The molecule was called inactive in [3] and in experiment [8].
